Screening data from PubChem.
C diff HTS – C. difficile growth inhibition; 86,000 compounds, 0.25% hits; Clostridium difficile clinical isolate growth, OD600, 24 h; stronger effect = lower value; growth activity, negative = inhibition, % at 16 µg/mL (by protocol);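 active = mean growth activity at or below -80% and every replicate also at or below -80%; inconclusive = mean at or below -80% but some replicate above -80%; inactive = mean growth activity above -80%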;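 also: 0% = DMSO wells and -100% = levofloxacin 16 µg/mL wells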
Pf Dd2 inh – inhibitors of Plasmodium falciparum Dd2 growth. P. falciparum Dd2 growth, SYBR Green, 72 h; stronger effect = lower value. activity change, % at 10 µM. 94,000 compounds, 2.3% hits; in the data active = activity change below about -80%; inconclusive = no clear call, values can overlap the other calls
The depositor's hits bear a star; u = inconclusive; x = no result shown; ! = a repeat was not active. Most compounds without a hit are left out; they make up all but 2.3% or so of the library.

SMILES	C diff HTS	Pf Dd2 inh
COc1ccc(S(=O)(=O)N(C)C[C@@H]2Oc3c(NC(=O)Nc4ccccc4)cccc3C(=O)N([C@H](C)CO)C[C@@H]2C)cc1	x	-8
C[C@H](CO)N1C[C@H](C)[C@H](CN(C)C(=O)c2ccccn2)Oc2ncc(C3=CCCC3)cc2C1=O	-2	-17
C[C@H]1CCCCO[C@H](CN(C)S(=O)(=O)c2cn(C)cn2)[C@@H](C)CN([C@@H](C)CO)C(=O)c2cc(NC(=O)CCCN(C)C)ccc2O1	-81*	39
C[C@H]1CCCCO[C@H](CN(C)S(=O)(=O)c2cccs2)[C@@H](C)CN([C@@H](C)CO)C(=O)c2cc(NC(=O)C3CCCCC3)ccc2O1	2	-78
COCC(=O)N(C)C[C@@H]1Oc2cc(C#Cc3ccccc3)ccc2S(=O)(=O)N([C@H](C)CO)C[C@@H]1C	-8	-82*
O=C(Nc1ccc(-c2ccccc2)cc1)[C@H]1[C@H](CO)[C@H]2Cn3c(cccc3=O)[C@H]2N1CC1CCOCC1	-9	-19
CCC(=O)N1[C@@H]2Cn3c(cccc3=O)[C@H]1[C@@H](C(=O)NC1CCC1)[C@@H]2CO	-2	7
C/C=C/c1ccc([C@H]2[C@@H](CO)N(Cc3ccccn3)[C@@H]2CNC(C)=O)cc1	2	-70
C[C@@H]1CCCCO[C@@H](CN(C)CC2CCCCC2)[C@@H](C)CN([C@H](C)CO)C(=O)c2cc(NC(=O)Nc3ccc(C(F)(F)F)cc3)ccc2O1	-10	-44
COCC(=O)N1CC[C@H]2[C@@H]1c1cc(-c3ccc(F)cc3)ccc1N(C)[C@H]2CO	6	28
CCCc1cn(CC[C@@H]2CC[C@H](NS(=O)(=O)c3ccc(-c4ccccc4)cc3)[C@H](CO)O2)nn1	-5	-92*
COc1ccc2c3c([nH]c2c1)[C@H](CO)N(C(=O)C1CCC1)CC31CN(C)C1	-3	30
CCCN(C)C[C@H]1OCCCC[C@H](C)Oc2ccc(NS(=O)(=O)c3cccs3)cc2C(=O)N([C@H](C)CO)C[C@H]1C	5	u
C[C@@H]1CCCCO[C@H](CN(C)S(=O)(=O)c2ccc(Cl)cc2)[C@@H](C)CN([C@@H](C)CO)C(=O)c2cc(NC(=O)Nc3cccc4ccccc34)ccc2O1	-1	-81*
C[C@H]1CCCCO[C@@H](CN(C)Cc2ccc(Cl)c(Cl)c2)[C@@H](C)CN([C@@H](C)CO)C(=O)c2cc(NC(=O)Nc3ccc(C(F)(F)F)cc3)ccc2O1	5	-78
C[C@@H]1CCCCO[C@@H](CN(C)S(=O)(=O)c2ccccc2)[C@H](C)CN([C@@H](C)CO)C(=O)c2cc(NC(=O)Nc3ccc(C(F)(F)F)cc3)ccc2O1	-3	-75
C[C@@H]1CN([C@@H](C)CO)C(=O)c2cccc(NS(=O)(=O)c3ccc(F)cc3)c2O[C@H]1CN(C)S(=O)(=O)c1ccc(F)cc1	4	29
C[C@H](CO)N1C[C@H](C)[C@@H](CN(C)C(=O)C2CCCCC2)OCCCC[C@H](C)Oc2ccc(NC(=O)CCC(F)(F)F)cc2C1=O	-7	4
CO[C@H]1CN(C)C(=O)c2cc(NC(=O)c3nc4ccccc4s3)ccc2OC[C@@H](C)N(Cc2ccncc2)C[C@H]1C	-5	x
CCC(=O)N(C)C[C@H]1Oc2cc(C#Cc3ccccc3)ccc2S(=O)(=O)N([C@@H](C)CO)C[C@@H]1C	1	-83*
COc1ccccc1CN1C[C@@H]2N[C@H](C1)C2c1ccc(/C=C/c2ccccc2)cc1 (stereo not given in full)	-90*	-5
Cc1ccc(S(=O)(=O)N(C)C[C@@H]2Oc3ccc(NC(=O)CCCCCC(=O)Nc4ccccc4N)cc3CC(=O)N([C@@H](C)CO)C[C@@H]2C)cc1	-5	-88*
Cc1cc(C(=O)Nc2cccc3c2O[C@H](CN(C)C(=O)Nc2ccc(F)cc2)[C@H](C)CN([C@@H](C)CO)C3=O)n(C)n1	0	-20
COc1ccc2c3c(n(C)c2c1)[C@@H](CO)N(CC1CC1)CC31CCN(S(=O)(=O)c2cn(C)cn2)CC1	-4	-7
COc1ccc(NC(=O)N2CCCCN3[C@@H](CO)[C@H](c4ccc(C#Cc5ccccn5)cc4)[C@@H]3C2)cc1	7	-85*
SMILES	C diff HTS	Pf Dd2 inh
CO[C@H]1CN(C)C(=O)c2cc(NC(=O)c3ccc(Oc4ccccc4)cc3)ccc2OC[C@@H](C)NC[C@H]1C	-9	-55
CO[C@@H]1CN(C)C(=O)c2cc(NC(C)=O)ccc2OC[C@H](C)N(Cc2ccncc2)C[C@H]1C	x	-31
C[C@H]1CN([C@@H](C)CO)C(=O)c2c(c3ccccc3n2C)-c2ccccc2CO[C@@H]1CN(C)C(=O)c1ccccc1	x	-56
COc1ccc(S(=O)(=O)N2CC[C@@H]3[C@H]2c2cc(C#Cc4ccccc4OC)ccc2N[C@@H]3CO)cc1	0	-83*
C[C@@H]1CCCCO[C@H](CN(C)C(=O)Nc2ccc(F)cc2)[C@H](C)CN([C@@H](C)CO)C(=O)c2cc(NC(=O)C3CCCCC3)ccc2O1	6	-75
C[C@H](CO)N1C[C@H](C)[C@@H](CN(C)CC2CCCCC2)Oc2c(NC(=O)CCCCCC(=O)Nc3ccccc3N)cccc2C1=O	5	-88*
CCC(=O)N1CC2(C1)CN(C(C)=O)[C@H](CO)c1[nH]c3cc(OC)ccc3c12	-3	26
O=C(CN1CCOCC1)N1CCCCN2[C@H](CO)[C@H](c3ccc(C#Cc4ccccc4)cc3)[C@H]2C1	-2	-11
C[C@@H]1CCCCO[C@@H](CN(C)S(=O)(=O)c2ccc(Cl)cc2)[C@H](C)CN([C@H](C)CO)C(=O)c2cc(NC(=O)Nc3ccc(C(F)(F)F)cc3)ccc2O1	14	-77
COc1ccc(NC(=O)N(C)C[C@@H]2OCCCC[C@@H](C)Oc3ccc(NC(=O)c4ccccc4)cc3C(=O)N([C@@H](C)CO)C[C@H]2C)cc1	3	-19
C[C@@H]1CN([C@H](C)CO)C(=O)Cc2cc(NC(=O)C3CCCCC3)ccc2O[C@H]1CN(C)Cc1ccc(Oc2ccccc2)cc1	11	-28
C[C@@H]1CN([C@@H](C)CO)C(=O)c2cccc(NC(=O)CCCCCC(=O)Nc3ccccc3N)c2O[C@@H]1CN(C)Cc1ccc(Oc2ccccc2)cc1	-1	-91*
COc1ccc2c3c(n(C)c2c1)[C@@H](CO)NCC31CCN(Cc2cc(F)ccc2F)CC1	8	-78
C[C@H]1CN([C@@H](C)CO)C(=O)c2cccc(NC(=O)Nc3ccccc3)c2O[C@@H]1CN(C)Cc1ccc(-c2ccccc2)cc1	0	-30
COc1ccccc1-c1ccc2c(c1)O[C@@H](CN(C)S(=O)(=O)c1ccccc1)[C@H](C)CN([C@H](C)CO)S2(=O)=O	7	-82*
COc1ccc(NC(=O)Nc2ccc3c(c2)CC(=O)N([C@@H](C)CO)C[C@H](C)[C@@H](CN(C)Cc2ccncc2)O3)cc1	1	-3
COc1ccccc1-c1cccc(-c2nc(C(=O)Nc3nccs3)cc3c2[C@H](CCO)N(C(=O)CC2CC2)C3)c1	2	-86*
C[C@@H]1CN([C@H](C)CO)C(=O)c2c(c3ccccc3n2C)-c2ccccc2CO[C@H]1CN(C)C(=O)c1cc(Cl)cc(Cl)c1	78	-31
C[C@@H]1CCCCO[C@H](CN(C)S(=O)(=O)c2ccc(F)cc2)[C@@H](C)CN([C@@H](C)CO)C(=O)c2cc(NC(=O)c3ccccc3)ccc2O1	7	-84*
COc1ccc(NC(=O)N(C)C[C@H]2OCc3ccccc3-c3ccccc3C(=O)N([C@@H](C)CO)C[C@@H]2C)c(OC)c1	x	-27
COc1ccc(C#Cc2ccc3c(c2)[C@@H]2[C@@H](CCN2C(=O)C2CCC2)[C@H](CO)N3)cc1	51	-87*
